Consider ten compounds from PubChem BioAssay (NCATS).

Activity calls are given as the source filed them. Calls follow the shape of the dose curve; as a rule, active = well fitted curve in the direction sought with a large enough effect; inconclusive = small, poorly fitted or top-dose-only effect, or another doubt; inactive = no such curve, though single readings can be large; an effect the other way counts as inactive or inconclusive.

Chain of Guanine nucleotide-binding protein G(i) subunit alpha-1 (Homo sapiens) (P63096 whole entry, looked up): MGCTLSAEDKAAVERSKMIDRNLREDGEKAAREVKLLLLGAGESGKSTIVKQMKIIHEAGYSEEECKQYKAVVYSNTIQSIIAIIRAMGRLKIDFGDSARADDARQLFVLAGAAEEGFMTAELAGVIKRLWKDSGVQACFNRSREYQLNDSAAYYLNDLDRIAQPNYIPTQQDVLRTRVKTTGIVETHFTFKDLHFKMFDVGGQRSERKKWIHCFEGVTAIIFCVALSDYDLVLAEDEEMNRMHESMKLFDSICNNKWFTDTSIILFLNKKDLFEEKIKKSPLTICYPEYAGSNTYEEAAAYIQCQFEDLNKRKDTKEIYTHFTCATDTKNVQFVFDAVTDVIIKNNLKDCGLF
Chain of Cytochrome P450 3A4 (Homo sapiens) (P08684 whole entry, looked up): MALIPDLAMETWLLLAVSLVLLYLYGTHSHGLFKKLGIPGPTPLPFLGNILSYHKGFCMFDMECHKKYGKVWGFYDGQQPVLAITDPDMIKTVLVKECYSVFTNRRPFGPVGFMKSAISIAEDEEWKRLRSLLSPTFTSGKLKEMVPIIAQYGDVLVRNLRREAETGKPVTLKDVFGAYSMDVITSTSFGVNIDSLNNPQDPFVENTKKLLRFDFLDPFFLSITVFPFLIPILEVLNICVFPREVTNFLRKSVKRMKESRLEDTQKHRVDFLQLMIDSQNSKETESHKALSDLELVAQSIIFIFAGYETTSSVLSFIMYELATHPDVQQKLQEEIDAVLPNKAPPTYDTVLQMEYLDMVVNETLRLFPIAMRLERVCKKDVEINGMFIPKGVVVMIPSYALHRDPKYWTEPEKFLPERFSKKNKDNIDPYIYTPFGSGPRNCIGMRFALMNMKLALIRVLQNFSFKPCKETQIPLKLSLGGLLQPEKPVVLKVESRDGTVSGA

The first test has as its target Guanine nucleotide-binding protein G(i) subunit alpha-1 (Homo sapiens) (UniProt P63096). As to the kind of experiment: qHTS Assay for Inhibitors of RGS12 GoLoco Motif Activity (Green Fluorophore) (AID 879).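 Also: 0% = labeled peptide with Gαi1 and full inhibition = labeled peptide alone without protein; negative values mean loss of peptide binding seen as reduced polarization.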 The following applies: Galphai1/FITC-RGS12 GoLoco peptide, fluorescence polarization; series mostly up to 57.1 µM; activity, negative = inhibition: at the top concentration. The method in brief: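 Fluorescence polarization assay: 50 nM Gαi1 with 10 nM FITC-labeled RGS12 GoLoco peptide in 10 mM Tris pH 7.5, 150 mM NaCl, 0.1 mM GDP, 0.05% NP40, 10 min at room temperature with compound.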
(In general: Quantitative high-throughput screening tests each substance at several concentrations.)
Take `COc1ccc2[nH]cc(CCN(C)C)c2c1`: the “activity, negative = inhibition” value was -22.5% (inactive). Same read-out and setting: for `COc1cc(CCN)ccc1O` the value was -14.5% (inactive). Regarding `N[C@H](CP(=O)(O)O)C(=O)O`, the “activity, negative = inhibition” value was -8.61% (inactive). Same read-out and setting: for `COc1ccc(CCN)cc1O` the value was -20.4% (inactive); for `O=C1NCN(c2ccccc2)C12CCN(C[C@H]1COc3ccccc3O1)CC2`, 4.86% (inactive). Regarding `CNc1ccc2oc(C[C@H]3O[C@]4(CC[C@H]3C)O[C@H]([C@H](C)C(=O)c3ccc[nH]3)[C@H](C)C[C@H]4C)nc2c1C(=O)O`, the “activity, negative = inhibition” value was -18.4% (inactive).

A further test has as its target Cytochrome P450 3A4 (Homo sapiens) (UniProt P08684). Put plainly: qHTS Assay for Activators of Cytochrome P450 3A4 (AID 885). Also: nearly all actives have a fitted effect of over 65% in size. Also: potency is read from the fitted curve at half-maximal effect. The conditions noted are these: recombinant CYP3A4, Luciferin-PPXE luminescence, 60 min; series mostly up to 57.1 µM; activity change, positive = activation: at the top concentration. The method in brief:
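Steps: enzyme/substrate mix dispensed; compound added, 10 min RT; NADPH regeneration solution added, 60 min RT; luciferin detection buffer stops reaction; 20 min later luminescence measured.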
On to `CCN(CC)CCO[C@H]1CC[C@@]2(C)C(=CC[C@@H]3[C@H]2CC[C@]2(C)C(=O)CC[C@H]32)C1`, for which the Potency was 15.8 µM (active).

On to `C=CCN1C[C@H](C)N([C@H](c2ccc(C(=O)N(CC)CC)cc2)c2cccc(O)c2)C[C@H]1C`, for which the “activity change, positive = activation” value was -66% (inactive).

As to `Clc1ccc(C2=CCC[C@H]3CC[C@@H]2N3)cn1`, the “activity change, positive = activation” value is -49.9% (inactive). Same read-out and setting: for `Fc1ccc(C(OCCN2CCN(C/C=C\c3ccccc3)CC2)c2ccc(F)cc2)cc1` the value was -58.1% (inactive).
